In all, about 300,000 compounds went through this assay and about 3,600 (1.2%) were called active. The full list was thinned out, with actives kept by preference. A number with no mark means an inactive call. No stated cut-off is given here; in the data, active means activation above about 30% (passing the limit was not always enough); inconclusive means no clear call, values can overlap the other calls.

The nature of this assay: activation of beta-catenin signaling reporter – cell-based, plate reader, single point, primary screen (AID 743398).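 Further: 0% = neutral control wells and 100% = positive control wells.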 As to conditions: Wnt/beta-catenin reporter cell assay, activator, at 9.35 µM, hits give high values.
Consider `COCC1CCCCN1C(=O)c1cc(COc2ccc(C)c(C)c2)on1` (centres undefined), for which the activation is 28.7%.

As to `CCc1ccccc1NC(=O)CN1CCN(C(=O)c2cc(C3CC3)nn2-c2ccccc2)CC1`, the activation was -4.73%. Under `O=C(CSc1nc2ccccc2o1)N1c2ccccc2Sc2ccc(Cl)cc21` stands -2.83%. On to `COc1ccccc1C1/C(=C(/O)c2ccc(OC(C)C)cc2)C(=O)C(=O)N1c1cc(C)on1` (centres undefined), for which the activation was -12%. As to `CC(C)Cc1cc(C(=O)Nc2cc(Br)ccc2O)no1`, the activation was 44.3% (active). `CCc1nc2ccc(C(=O)Nc3ccc(OC)c(OC)c3)cn2c1N(C)C(=O)c1cccc(OC)c1`: the activation is -0.76%. Regarding `COc1ccccc1-c1cc2nc(NCc3cccc(Cl)c3)ccn2n1`, the activation was -1.89%. Under `CN=c1scc(-c2cc(OC)ccc2OC)n1/N=C/c1c(C)[nH]c2ccccc12` stands 68.5% (active). As to `O=C(NNc1ncnc2c1cnn2-c1ccccc1)c1ccco1`, the activation was 0.184%. Under `O=C(Nc1ncccc1O)c1ccc(C(=O)c2ccccc2)cc1` stands 21.2%. To `CCOc1ccc2nc(N3CCCN(C(=O)Nc4ccccc4C)CC3)c(C#N)cc2c1` belongs -1.99%; to `CCOC(=O)c1ccc(-c2ccc3ncnc(N(C)Cc4sccc4C)c3c2)o1`, 7.57%. With `COc1cccc(CNc2nc3cc(-c4csc5ccccc45)sc3c(=O)n2C)c1`, the activation is -2.71%. Under `O=C(Nc1ccc(F)cc1)c1cc2c(s1)CCCC2` stands 53% (active); under `CCCn1c(CCNc2nc(-c3ccc(OC)cc3)cs2)nc2ccccc21`, 1.69%. To `CC(=NNC(N)=O)c1ccc(Cl)c(-n2cccc2)c1` belongs -7.68%. To `CN(C)C(=O)c1ccc(NC(=O)COC(=O)c2cc3c(s2)CCCCC3)cc1` belongs 0.414%; to `CN(c1ccccc1)S(=O)(=O)c1ccc(Cl)c(C(=O)NCCc2c[nH]c3ccccc23)c1`, -0.321%. As for `Cc1ccn(-c2cccc(-n3ccc(C)n3)n2)n1`, the activation was 57.6% (active). To `CCCCOCC1CN(CCCC)S(=O)(=O)c2c(Oc3ccc(F)cc3)cccc2O1` (centres undefined) belongs -5.54%; to `Cn1c(-c2ccc(C(=O)c3ccccc3)s2)nc2ccccc21`, 44.9% (active); to `C[C@H](CO)N1C[C@H](C)[C@@H](CN(C)C(=O)Nc2ccccc2F)OCc2cn(nn2)CCCC1=O`, -2.87%. Under `Clc1cccc2c1C1CC2CCN1Cc1ccccc1` (centres undefined) stands -2.22%; under `COc1ccc(OCC(=O)Nc2nnc(-c3ccco3)s2)cc1`, -4.19%.

For the origin of these results see PubChem BioAssay AID743398 (Broad Institute, 2014).
